Source: the supplement of paper PMC6555819

Each sequence was assayed on LXRa:RXRa (NR concentration 270 nM, RXRa partner concentration 90 nM) (assay: PBM binding z-score (relative to random genomic background probes); higher = stronger binding; sequences stand for … in GC…GCGATTGACAGCGTAGAATGAAGG).
How it was run: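 Each nuclear receptor dimer, without ligand, was incubated for 1 h on custom Agilent 4×180K protein-binding microarrays. Binding was detected with antibodies against each partner (one per run), and scanned fluorescence was regression-normalized. The binding z-scores are referenced to random human genomic background probes.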

Sequence	PBM binding z-score
TCAGAGAGGTGAAGGTAACTCAGGTACGCAGTCG	2.12
GGTAGTTGGTCAGTAAAAGGTCACACACCGGTCG	4.29
GTACCAAGGTGAATAGTTCGTTGATGAGTAGGCG	0.334
TCTATTAGTTGAATAGGGCAACCGAAACAGCGGA	0.654
CAAACTAGGTCACAGAGCTCAAAGTCCGTGCGTA	3.18
ATCTCTTGGTAACAAGTTCAGTGAAAGAGAGGAC	0.448
TCAGACAGGTCAAGGTAACTCAGGTACGCAGTCG	4.63
TCGAGTAGGTTAGTCGGGGCGTTCAGCCAACATA	-0.272
TCTGCTAGGTCAGTTGGTCAGCTCACGAGCTGCC	0.925
AGAACGAGGGCACGCTGAGTTGATTGCAGAGTAG	0.4
AGAACGAGGGCACGCTGAGTAGATAGCAGAGTAG	0.529
ATATGTAGGTTACATCCGGGTCATTCCGGCTATG	4.16
AGAACGCGGGCACGCTGAGTTGATAGCAGAGTAG	-0.318
TCTTGTAGATCAATAGAGGCTAAGAAAGTGCGCT	0.411
CCTAGCAGGCCAATCTGGGTCACTGAAGGCTTGA	1.16
CCTTACGGGTCACGAGGTTACAGCACGACGAGCG	4.8
TCTTGTAGATCAGCAGGTGAAGAAAGCTGGCCAA	-0.0408
ACTATTAGCTGACTTAGGGCAACCGATACGACGC	-0.128
AGAACGAGGGCAATGAGTTGATCGCACGGGTGGC	0.0988
TTACCAAGGTGAAGGTCGTCGATCCCTCTGTAGA	1.01

Sequence	PBM binding z-score
CTCGAAAGGTCGGTTGAGGTGAATATACGGATAA	2.04
CGTCCAAGGTCAAGGCTAGGTCAGTGAAAGCATT	5.52
ACTAGCAGGCAAAGGGTCACTCAAGATTAGTCCG	2.93
TCTTGTAGAACAAAGGTTAAGAAAGCCGAAGCCT	1.68
TAACCTAGGTCATGGGCCAGTATACCACGCGAAC	4.78
CTACCAAGGTGAACAAGGTCGTTGCTTACTATTC	1.61
TGTGCTAGGTCAGTTGGTCAGCTAACGAGCTGCC	0.621
TCTGGTTGGTCACGGAGGTCACACACGACGGGTA	3.63
AGTCAAAGTTCATCTAGGTGACGTAAGATATGCT	5.85
GCTCTTAGTTGAAAGGGCAACCGAATGATTCTCG	0.538
CGTCCAAGGTCAGGGTCAGTGAAAGAGACTCGAA	3.93
TCATATAGCTAAAGGTGAAAGTCGAACGATATGA	1.09
AGAATGAGGTTACCAAAGATCAGGTAAACGCTTG	5.99
GCTGCTAGGTCAACTGATGGTTAGCTAAAGCTCG	2.96
TCGAGTAGGTTACTCGGGGCATTCAGCCAACATA	0.921
AGAAGGAGGGCACGCTGAGTTGATAGCAGAGTAG	0.52
GCATATAGGTAATACATGGTGAAAGTCCGATTGT	0.0177
GCTATTAGTTGAAAAGGCAACCGAATGATTCTCG	-0.013
CAAACTAGGTCAAGGTCAACGTCGGTTTGTGCCA	5.33
GCTTGTAAATCAAGGTTAAGAAAGACTAAGCTAA	1.71
